Hits are enriched below; roughly 12% of the tested compounds scored in any of these assays.
JMJD2A Tudor = qHTS Assay for Inhibitors of JMJD2A-Tudor Domain; Lysine-specific demethylase 4A (Homo sapiens), O75164; AlphaScreen JMJD2A-Tudor / H3K4me3 peptide binding; Potency, µM (titrated, usually from 114 µM), inactives show at the highest dose activity change, negative = inhibition, hits mostly inhibitors; 4.4% of 390,000 active; also: % is scaled to controls: 0 for no effect and ±100 for the full control effect; nearly all actives have a fitted effect of over 50% in size
PLK1 PBD block = qHTS for Inhibitors of PLK1-PDB (polo-like kinase 1 - polo-box domain): Primary Screen. Plk1 PBD binding of FITC phosphopeptide, fluorescence polarization. Serine/threonine-protein kinase PLK1 (Homo sapiens), P53350. 2.8% of 360,000 active. Potency, µM, without a hit: max response, negative = inhibition, usual class: inhibitors; also: series mostly up to about 57 µM; % is scaled to controls: 0 for no effect and ±100 for the full control effect; nearly all actives have a fitted effect of over 65% in size
BAZ2B inh = qHTS Assay for Inhibitors of BAZ2B; Bromodomain adjacent to zinc finger domain protein 2B (Homo sapiens), Q9UIF8; AlphaScreen BAZ2B-H3K14Ac peptide displacement; Potency, µM (doses to about 114 µM), without a hit: at the top dose activity change, negative = inhibition, actives largely listed as inhibitors; 4.4% of 360,000 active; AID 504333, 2011; also: % is scaled to controls: 0 for no effect and ±100 for the full control effect; nearly all actives have a fitted effect of over 60% in size
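Complex of BAZ2B and biotin-H3K14Ac (50 nM apiece) forms over 30 min at RT, then faces library compounds up to 110 uM for another 30 min; AlphaScreen beads added, 20 min dark incubation, luminescence read.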
HP1b chromo inh = HTS for Inhibitors of HP1-beta Chromodomain Interactions with Methylated Histone Tails. Potency, µM (doses to about 114 µM), without a hit: at the top dose activity change, negative = inhibition, hits mostly inhibitors. AlphaScreen HP1-beta / biotin-H3K9me3 peptide binding. 0.56% of 390,000 active. Chromobox protein homolog 1 (Homo sapiens), P83916. AID 540317, 2011; also: nearly all actives have a fitted effect of over 70% in size
Target sequence (P83916 whole entry, looked up): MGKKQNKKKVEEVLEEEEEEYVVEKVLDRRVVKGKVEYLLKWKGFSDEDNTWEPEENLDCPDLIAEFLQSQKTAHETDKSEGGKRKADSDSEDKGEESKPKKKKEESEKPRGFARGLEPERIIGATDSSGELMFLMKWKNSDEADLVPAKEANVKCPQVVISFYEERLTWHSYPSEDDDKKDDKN
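Compound inhibition of the preformed complex between 50 nM HP1-beta and 50 nM biotinylated H3K9me3 peptide was read by AlphaScreen. Buffer was PBS pH 7.4 with 0.01% Tween-20. Incubations ran 30 min at room temperature, with 10 ug/mL donor/acceptor beads.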
G9a block = qHTS Assay for Inhibitors of Histone Lysine Methyltransferase G9a; G9a H3K9 monomethylation, AlphaScreen, 2 h; Potency, µM (series often up to 102 µM), without a hit: top-dose activity, negative = inhibition, most hits filed as inhibitors; 8.8% of 350,000 active; also: % is scaled to controls: 0 for no effect and ±100 for the full control effect; nearly all actives have a fitted effect of over 75% in size
Target sequence (Q96KQ7 913-1193 limits assumed): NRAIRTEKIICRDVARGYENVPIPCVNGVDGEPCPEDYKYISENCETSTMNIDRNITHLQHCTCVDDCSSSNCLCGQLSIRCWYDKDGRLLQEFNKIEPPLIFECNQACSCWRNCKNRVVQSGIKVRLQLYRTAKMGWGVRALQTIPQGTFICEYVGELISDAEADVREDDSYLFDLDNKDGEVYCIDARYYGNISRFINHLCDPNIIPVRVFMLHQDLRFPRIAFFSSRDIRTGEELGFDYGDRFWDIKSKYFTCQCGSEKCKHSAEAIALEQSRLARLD
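AlphaScreen detection with an anti-monomethyl H3K9 antibody quantified product after a 2 h room-temperature reaction containing 500 nM biotinylated H3K9 peptide, 20 µM SAM and 20 nM enzyme, which had been preincubated 15 min with compound.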
Sfp PPTase inh = qHTS Assay for Inhibitors of Bacillus subtilis Sfp phosphopantetheinyl transferase (PPTase). 4'-phosphopantetheinyl transferase ffp (Bacillus subtilis), Q9F4F7. Biochemical Sfp PPTase activity, qHTS. Potency, µM, inactives show largest response in the series, negative = inhibition, actives largely listed as inhibitors. 3.5% of 310,000 active;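 also: the enzyme is Sfp with the accession as filed and its product quenches rhodamine fluorescence; 0% = enzyme reaction without inhibitor and -100% = no enzyme wells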
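After 15 min at room temperature with compound, 15 nM Sfp received 5 uM rhodamine-CoA plus 12.5 uM BHQ-2-ybbR (50 mM Hepes pH 7.6, 10 mM MgCl2). Rate came from the fluorescence difference over 30 min, ex 525/em 598 nm.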
* hit, by the source's call; [ ] = another dose, or the depositor's remark. Calls follow the shape of the dose curve; as a rule, active = well fitted curve in the direction sought with a large enough effect; inconclusive = small, poorly fitted or top-dose-only effect, or another doubt; inactive = no such curve, though single readings can be large; an effect the other way counts as inactive or inconclusive. Potency is read from the fitted curve at half-maximal effect.

Screening Nc1nc(NC(=O)c2ccc(F)cc2)ns1 returned JMJD2A Tudor inconclusive, PLK1 PBD block 29.9µM*, BAZ2B inh -7.8%, HP1b chromo inh 19.3% and G9a block -33.3%[12.7 µM].
`CC(=O)NNC(=S)Nc1cccc(F)c1` gave JMJD2A Tudor -4.1%, PLK1 PBD block -12.6%, BAZ2B inh 0.0%, HP1b chromo inh 18.6%, G9a block 12.6µM* and Sfp PPTase inh 5.0%.
For CCOc1ccc(NC(=O)c2ccc(NC(=O)c3ccc(CN4CCOCC4)cc3)cc2)cc1 the results were JMJD2A Tudor -8.8%, PLK1 PBD block -16.3%, BAZ2B inh -13.7%, HP1b chromo inh 35.3%, G9a block -30.6%[12.7 µM] and Sfp PPTase inh 16.2%.
Screening CCC(C)C(NC(=O)c1ccccc1NC(=O)c1ccco1)C(=O)O (stereo not given) returned JMJD2A Tudor -18.5%, PLK1 PBD block -4.9%, BAZ2B inh -1.4%, HP1b chromo inh 26.5%, G9a block inconclusive and Sfp PPTase inh 13.9%.
`Cc1ccc(NC(=S)Nc2cccc(S(=O)(=O)Nc3c(C)n(C)n(-c4ccccc4)c3=O)c2)cc1` gave JMJD2A Tudor -21.4%, PLK1 PBD block inconclusive, BAZ2B inh -19.5%, HP1b chromo inh -2.9%, G9a block 44.7µM* and Sfp PPTase inh -29.6%.
`COC(=O)c1cc(NCc2c(F)cccc2Cl)ccc1N1CCOCC1` gave JMJD2A Tudor -22.4%, PLK1 PBD block -8.8%, BAZ2B inh -33.6%, HP1b chromo inh 22.8%, G9a block -2.0%[2.33 µM] and Sfp PPTase inh -26.2%.
For CCOc1cc(/C=N/NC(=O)C(=O)N/N=C/c2ccc(O)c(OCC)c2)ccc1O the results were JMJD2A Tudor -16.3%, PLK1 PBD block 6.4%, BAZ2B inh -0.6%, HP1b chromo inh 36.8% and Sfp PPTase inh 22.2%.
`CC(C)OCCCNC(=O)CCCN1C(=O)CCn2nc(-c3cccn3C)cc21` gave JMJD2A Tudor -18.5%, BAZ2B inh -19.6%, HP1b chromo inh -0.8%[57 µM] and G9a block -9.7%[59 µM].
`Cc1cc(C)cc(-n2cccc2/C=C2/C(=N)N3C(=NC2=O)SN=C3S(C)(=O)=O)c1` gave JMJD2A Tudor inconclusive, PLK1 PBD block -11.9%, BAZ2B inh 56.2µM*, HP1b chromo inh -18.8%, G9a block inconclusive and Sfp PPTase inh inconclusive.
CCN(CCCc1ccccc1)CCCc1ccccc1 was read as JMJD2A Tudor 22.4µM*, PLK1 PBD block -14.7%, BAZ2B inh inconclusive, HP1b chromo inh -9.1%, G9a block inconclusive and Sfp PPTase inh 12.7%.
`O=C(NCc1ccccc1)c1ccc2c(=O)n(CC3CCCO3)c(=S)[nH]c2c1` (stereo not given) gave JMJD2A Tudor 89.1µM*, PLK1 PBD block -4.3%, BAZ2B inh 8.5%, HP1b chromo inh 41.2%, G9a block -14.8% and Sfp PPTase inh 2.9%.
Cc1ccc(NC(=S)NC(NC(=O)c2ccccc2C)C(Cl)(Cl)Cl)c(C)c1 (stereo not given) was read as JMJD2A Tudor -5.0%, PLK1 PBD block -3.1%, BAZ2B inh -25.7%, HP1b chromo inh 57.2%, G9a block inconclusive and Sfp PPTase inh 20.9%.
CCNC(=O)NC(=O)CSc1cccc(C(F)(F)F)c1 was read as JMJD2A Tudor -6.4%, PLK1 PBD block -2.4%, BAZ2B inh 1.1%, HP1b chromo inh 25.3%, G9a block -4.0%[59 µM] and Sfp PPTase inh 6.1%.
Screening Cc1cccc(NC(=S)NCc2ccc3c(c2)cc(C)n3C)c1C returned JMJD2A Tudor 35.5µM*, PLK1 PBD block -17.9%, BAZ2B inh 35.5µM*, HP1b chromo inh inconclusive, G9a block 2.6%[59 µM] and Sfp PPTase inh -13.1%.
For CC1CC(C)CN(S(=O)(=O)c2ccc(C(=O)Nc3nnc(C4CC4)o3)cc2)C1 (stereo not given) the results were JMJD2A Tudor -9.6%, PLK1 PBD block -4.2%, BAZ2B inh inconclusive, HP1b chromo inh 54.4%, G9a block 55.1% and Sfp PPTase inh 22.1%.
Screening CCOC(=O)N1CCC(n2c(SCC(=O)N3CCC(C)CC3)nc3ccccc3c2=O)CC1 returned JMJD2A Tudor -19.8%, PLK1 PBD block -8.6%, BAZ2B inh 6.9%, HP1b chromo inh 26.3%, G9a block -7.6%[59 µM] and Sfp PPTase inh 79.4µM*.
CC1CCCCN1C(=O)COC(=O)c1cc([N+](=O)[O-])ccc1N1CCOCC1 (stereo not given) was read as JMJD2A Tudor -8.3%, PLK1 PBD block -1.5%, BAZ2B inh 7.8%, HP1b chromo inh 17.4% and G9a block 44.7µM*.
Screening Cc1ccc(Nc2nc(N3CCOCC3)c3ccccc3n2)cc1 returned JMJD2A Tudor -19.0%, PLK1 PBD block -8.0%, BAZ2B inh -30.3%, HP1b chromo inh 31.0%, G9a block inconclusive and Sfp PPTase inh -29.9%.
`CCOc1c(Br)cc(C2NC(=O)CCC2[N+](=O)[O-])cc1OC` (stereo not given) gave JMJD2A Tudor 2.3%, PLK1 PBD block -2.0%, BAZ2B inh -2.4%, HP1b chromo inh 43.3%, G9a block 22.1% and Sfp PPTase inh 21.0%.
For COc1ccc(CNc2ncc(-c3cccc([N+](=O)[O-])c3)n2C)c(OC)c1OC the results were JMJD2A Tudor 25.1µM*, PLK1 PBD block 2.0%, BAZ2B inh 50.1µM*, HP1b chromo inh inconclusive, G9a block 31.6µM* and Sfp PPTase inh -13.3%.
`Cc1nc2nc(SCC(=O)NCCCN3CCCCC3)nn2c(C)c1Cc1ccccc1` gave JMJD2A Tudor 6.4%, PLK1 PBD block -6.2%, BAZ2B inh -13.1%, HP1b chromo inh 8.2%, G9a block 7.2% and Sfp PPTase inh 12.3%.
`Cc1ccc(CNC(=O)c2cn(C)c3ccc(S(=O)(=O)N4CCC(C)CC4)cc3c2=O)cc1` gave JMJD2A Tudor -17.7%, HP1b chromo inh 6.3% and G9a block inconclusive.
Screening Cc1ccc(S(=O)(=O)N2CCOCC2)cc1NC(=O)CSCc1c(C)noc1C returned JMJD2A Tudor -9.7%, PLK1 PBD block -0.5%, BAZ2B inh -4.5%, HP1b chromo inh 34.8% and G9a block -5.2%[12.7 µM].
`Cc1ccc(S(=O)(=O)N2C(c3ccc(Cl)c(Cl)c3)CC=C(C(=O)O)C2c2ccc(Cl)cc2)cc1` (stereo not given) gave PLK1 PBD block 26.7µM*.

Compound activity as filed in PubChem.
